# An excerpt weighted towards active compounds, which were near 11% of everything screened.
# BAZ2B block: blocks human BAZ2B; AlphaScreen BAZ2B-H3K14Ac peptide displacement; Potency, µM (top dose mostly 114 µM), most hits filed as inhibitors; actives 4.4% (n = 360,000); Q9UIF8; AID 504333; note: nearly all actives have a fitted effect of over 60% in size
#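 AlphaScreen displacement: compounds (up to 110uM) incubated 30 min at room temperature with a preformed 50 nM BAZ2B/50 nM biotinylated H3K14Ac peptide complex in PBS pH 7.4 with Tween-20. Donor and acceptor beads at 10 ug/mL final added, 20 min light-protected before reading.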
# L3MBTL1 inh: L3MBTL1 (human) inhibition; actives 0.66% (n = 230,000); AlphaScreen L3MBTL1–H3K9me1 peptide binding; Potency, µM (titrated, usually from 57.1 µM), actives largely listed as inhibitors; note: nearly all actives have a fitted effect of over 60% in size
# Target sequence (Q9Y468 whole entry, looked up): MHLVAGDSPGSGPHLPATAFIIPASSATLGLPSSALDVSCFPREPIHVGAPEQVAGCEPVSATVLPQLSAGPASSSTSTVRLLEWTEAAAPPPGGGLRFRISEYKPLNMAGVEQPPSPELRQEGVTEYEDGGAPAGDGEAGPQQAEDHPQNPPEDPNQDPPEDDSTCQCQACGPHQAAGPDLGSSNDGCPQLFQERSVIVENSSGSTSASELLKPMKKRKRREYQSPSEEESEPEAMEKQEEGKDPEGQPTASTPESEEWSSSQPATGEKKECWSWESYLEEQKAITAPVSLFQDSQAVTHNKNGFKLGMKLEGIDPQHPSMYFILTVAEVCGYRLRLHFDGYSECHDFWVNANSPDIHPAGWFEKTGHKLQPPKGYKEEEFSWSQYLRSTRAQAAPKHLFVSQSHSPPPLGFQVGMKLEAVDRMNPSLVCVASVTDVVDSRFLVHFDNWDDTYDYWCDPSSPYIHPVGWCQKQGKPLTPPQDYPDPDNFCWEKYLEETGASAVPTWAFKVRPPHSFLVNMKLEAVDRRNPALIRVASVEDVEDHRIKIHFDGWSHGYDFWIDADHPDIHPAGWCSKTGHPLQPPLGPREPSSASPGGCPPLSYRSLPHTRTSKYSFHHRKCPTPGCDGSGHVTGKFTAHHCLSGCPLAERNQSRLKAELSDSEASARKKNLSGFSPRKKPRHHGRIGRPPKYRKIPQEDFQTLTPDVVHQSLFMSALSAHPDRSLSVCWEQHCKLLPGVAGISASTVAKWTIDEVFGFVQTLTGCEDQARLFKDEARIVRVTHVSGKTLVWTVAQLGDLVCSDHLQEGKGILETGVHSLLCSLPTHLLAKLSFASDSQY
#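 L3MBTL1 (50 nM) pre-complexed 30 min with biotinylated H3(1-15)K9me1 peptide (75 nM), then compounds added for 30 min at room temperature; AlphaScreen streptavidin donor/nickel chelate acceptor beads (10 ug/mL final) read after 30 min dark incubation.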
# JMJD2A Tudor: inhibitors of human JMJD2A Tudor domain; AID 504339; Potency, µM (top dose mostly 114 µM), actives largely listed as inhibitors; O75164; AlphaScreen JMJD2A-Tudor / H3K4me3 peptide binding; actives 4.4% (n = 390,000); note: nearly all actives have a fitted effect of over 50% in size
# HP1b binding inh: HP1-beta chromodomain-methylated histone interaction inhibition | P83916 | AlphaScreen HP1-beta / biotin-H3K9me3 peptide binding | Potency, µM (highest dose often 114 µM), hits mostly inhibitors | actives 0.56% (n = 390,000); note: nearly all actives have a fitted effect of over 70% in size
#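 AlphaScreen: HP1-beta (50 nM) preformed 30 min with biotin-H3(1-18)K9me3 peptide (50 nM) in PBS pH 7.4, 0.01% Tween-20. Compound added for 30 min at RT, then streptavidin donor/nickel chelate acceptor beads (10 ug/mL) for 30 min.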
# G9a block: inhibitors of human histone lysine methyltransferase G9a | G9a H3K9 monomethylation, AlphaScreen, 2 h | actives 8.8% (n = 350,000) | Potency, µM (series often up to 102 µM), usual class: inhibitors | AID 504332; note: nearly all actives have a fitted effect of over 75% in size
#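 Using a bead-based AlphaScreen, monomethylated H3K9 product from 2 h room-temperature reactions (G9a 20 nM, peptide 500 nM, SAM 20 uM) was detected with 0.5 ug/mL rabbit anti-H3K9me1 antibody.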
# A number is an active result; 0 = inactive; ? = inconclusive; - = not tested or not shown; [ ] = remark or other dose. Calls come from the whole dose curve; as a rule, active = well fitted inhibition curve with a large enough effect; inconclusive = small, poorly fitted or top-dose-only effect; inactive = no such curve, though single readings can be large or run the other way.
SMILES,BAZ2B block,L3MBTL1 inh,JMJD2A Tudor,HP1b binding inh,G9a block
Cc1cccc(NC(=S)NNC(=S)NCc2ccccc2)c1,0,-,?,0,0.708µM
NC(=NCc1ccc(Cl)cc1Cl)NC(=O)c1nc(Cl)c(N)nc1N,-,-,-,-,0
CC(C)Oc1ccc(OCCNC2CCCC2)cc1,?,-,3.5µM,?,?
CCOc1ccc(S(=O)(=O)Nc2ncn[nH]2)cc1,0,-,0,0,0
c1ccc(Cc2nnc3sc(-c4ccncc4)nn23)cc1,0,0,0,0,3.5µM
Cc1ccc(NC(=O)/C=C\C(=O)O)c([N+](=O)[O-])c1,0,0,0,0,40µM
COc1ccc(OC)c(-c2nc(CN3CCCCC3c3cccnc3)c(C)o2)c1 (configuration not stated),0,0,0,0,0
O=C(NCc1cccs1)c1ccc(S(=O)(=O)N2CCOCC2)cc1,0,0,0,0,0
CCCCN(CCCC)CCNC(=O)Cn1nc(CC)n2c(cc3sccc32)c1=O,0,-,0,0,0
Cc1nc(N)sc1-c1csc(Nc2ccccc2)n1,50µM,0,?,0,?
O=C(OCC#CCSc1nnc(-c2cccc(F)c2)o1)c1ccc(F)cc1,-,-,0,-,-
COC(=O)c1c(C)[nH]c(/C=N/Nc2ccccc2)c1C,?,0,?,0,25µM
O=C1c2ccccc2NC(c2cccc(O)c2)N1Cc1ccco1 (configuration not stated),0,0,0,0,0
O=C1CCCc2oc3c(c21)CCCC3,0,-,0,0,50µM
Cc1nn(C)c(C)c1S(=O)(=O)Nc1ccc2c(c1)OCO2,?,0,0,0,50µM
COc1ccccc1CNC(=O)Cn1c(=O)ccc2cc(S(=O)(=O)N3CCCC3)ccc21,0,-,0,0,0
COc1cc(CN2CCc3ccccc3C2)cc([N+](=O)[O-])c1O,?,0,22µM,?,8.9µM
Cc1nc2ccccc2c(=O)n1C1CCCCCC1,0,0,0[11.4 µM],0,0
CCOC(=O)c1sc2cc([N+](=O)[O-])cc(SCC(C)C)c2c1N,0,-,39.8µM,?,0
COc1ccc(N2CCN(CC(O)COc3ccc(F)cc3)CC2)cc1 (configuration not stated),?,-,?,0,16µM
CCCCCn1c(-c2ccc(OC)c(OC)c2)nc2ccccc21,0,-,0,0,0
CCc1nnc(NC(=O)C2CCCN(C(=O)c3ccoc3)C2)s1 (configuration not stated),-,-,0,0,-
COCC(C)n1c(SCC(=O)Nc2oc(C)c3c(C)n[nH]c(=O)c23)nc2ccccc2c1=O (configuration not stated),0,-,0,0,-
COc1ccc(-n2nc(C(=O)NCC(=O)N3CCCC3)c3ccccc3c2=O)c(OC)c1,0,-,0,0,0
O=C1Nc2ccccc2C1Cc1ccccn1 (configuration not stated),?,0,89µM,0,?
SMILES,BAZ2B block,L3MBTL1 inh,JMJD2A Tudor,HP1b binding inh,G9a block
COCCCN1CN(S(=O)(=O)c2ccc(C)cc2C)c2nc3ccccc3nc21,?,-,0,0,32µM
COc1ccccc1-n1c(=O)c(C#N)c(-c2ccc([N+](=O)[O-])cc2)c2cc(C(=O)c3cc(F)ccc3O)cnc21,?,0,0,0,?
CCN1C(=O)[C@@H]2[C@@H](c3ccc(-c4ccc(C(C)=O)cc4)c(OC)c3)N3CCCC[C@@]3(C(=O)OC)[C@@H]2C1=O,0,0,0,0,0[2.33 µM]
CCOc1cc(/C=N/NS(=O)(=O)c2ccccc2)ccc1OS(=O)(=O)c1ccc(C)cc1,0,-,0,0,11µM
Cc1oc2c(c1C(=O)N1CCC(C)CC1)C(=O)c1ccccc1C2=O,?,0,0,0,?
Cc1ccc(NC(=O)C2CCN(S(=O)(=O)c3cc([N+](=O)[O-])ccc3Cl)CC2)nc1,-,0,45µM,0,-
COC(=O)c1cccc(N2CCCC2=O)c1,0,-,0,0,0
CCCCn1c2ccc(F)cc2c2nnc(NN)nc21,0,0,0,0,50.1µM
Cc1ccc2[nH]c(=O)c(CN(Cc3ccccc3)Cc3nnnn3Cc3ccccc3)cc2c1,-,-,0,0,-
Cc1ccc(NC(=O)CSc2ccc3nnc(-c4ccccn4)n3n2)cc1,0,-,0,0,0
COc1ccc(Cn2c(-c3ccco3)nc3oc4ccccc4c(=O)c3c2=O)cc1,0,0,0,0,?
CCOC(=O)c1[nH]c2ccc(Br)cc2c1NC(=O)CCN1CCC(C(=O)OCC)CC1,0,0,0[11.4 µM],0,50µM
CC1CN(C(=O)N2CCC(C(=O)NCc3ccccc3F)CC2)c2cc(Cl)ccc2O1 (configuration not stated),?,-,0,0,?
COc1ccc(CCNC(=O)c2ccc(Cn3c(=O)c4ccccc4n(CC(=O)C(C)(C)C)c3=O)cc2)cc1OC,0,-,0,0,0
Cc1ccc2[nH]c3c(c2c1)CN(C(=O)CN1CCCCC1)CC3,?,-,0,0,50µM
COC(=O)c1cccc(-n2sc3ccccc3c2=O)c1,6.31µM,0,14.1µM,0,0[0.501 µM]
COCCCN(CC(=O)O)S(=O)(=O)c1cccc(Cl)c1,0,0,0,0,50µM
CC(=O)Nc1nc(-c2ccccc2)c(-c2ccccc2)s1,-,-,0,0,-
CCCS(=O)(=O)N1CCN(c2ccccn2)CC1,0,-,0,0,0
O=C(O)[C@@H]1CSCN1,-,-,-,-,0[12.7 µM]
COc1cccc2sc(N(Cc3cccnc3)C(=O)COc3ccccc3)nc12,0,-,0,0,0
O=C(c1ccccc1)N1CCN(C2CCCCCC2)CC1,56µM,-,3.2µM,?,?
O=C1NC(=S)NC1=Cc1ccc(O)cc1,-,-,0,0,-
C=CCNC(=O)CSc1nc2cc(C(=O)OCC)ccc2n1CC,0,-,0,0,0
O=C(C=Cc1ccccc1Cl)c1ccccc1,-,-,0,0,-
COc1ccc(N2C(=O)CCSC23C(=O)N(Cc2ccc(F)cc2)c2ccccc23)cc1Cl (configuration not stated),0,-,0,0,?
c1cncc(-c2cncnc2NC2CCNCC2)c1,-,-,-,-,0[0.501 µM]
S=c1[nH]nc(-c2ccccc2Cl)n1/N=C/C=C/c1ccco1,?,0,16µM,0,1.1µM

# Source: PubChem (National Center for Advancing Translational Sciences (NCATS))
